Experiment [1] in a line: P-glycoprotein substrates identified in KB-8-5-11 adenocarcinoma cell line, qHTS therapeutic library screen (AID 1346987). Further: nearly all actives have a fitted effect of over 65% in size. Put shortly:
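Human cervical adenocarcinoma KB-8-5-11 cells, selected in colchicine to over-express P-gp and assayed without it, were exposed for 72 h to titrated compounds. An ATP-based luminescent viability signal gave AC50.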
For orientation: In qHTS, concentration-response curves come from the screen itself.

A short description of experiment [2]: NS1 protein of Zika virus - qHTS assay to identify small molecule inhibitors in human HEK 293 cells (AID 1347053). Further: nearly all actives have a fitted effect of over 55% in size. The method in brief: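 Compound-treated (1 h pre-infection) HEK 293 cells infected with ZIKV MR766, MOI = 0.5; after 24 h at 37 C, NS1 read by TR-FRET; data normalized to uninfected and infected controls.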

Values joined by “and” are separate entries in the source; they are usually repeats but may differ in a detail not shown here. Identical values can stand only once. Results filed as inconclusive are left out. The source holds several records for some structures; these can differ, active in one and inactive in another. Active and inactive are the calls of the source. The call rests on the fitted dose curve; in most records, active means well fitted curve in the direction sought with a large enough effect; inconclusive means small, poorly fitted or top-dose-only effect, or another doubt; inactive means no such curve, though single readings can be large; an effect the other way counts as inactive or inconclusive.
Potency means the concentration at half of the fitted maximal effect.

Regarding `CC[C@H](C=C[C@@H](C)[C@H]1CC[C@H]2[C@@H]3CC=C4C[C@@H](O)CC[C@]4(C)[C@@H]3CC[C@]12C)C(C)C`, the Potency entry in experiment [1] and in experiment [2] was “inactive” throughout.
`CCn1c(-c2nonc2N)nc2cncc(CNC3CCNCC3)c21`: the Potency result in experiment [1] and in experiment [2] was “inactive” throughout.
Turning to `C=C1c2cccc(O)c2C(O)=C2C(=O)[C@@]3(O)C(O)=C(C(N)=O)C(=O)[C@@H](N(C)C)[C@@H]3[C@@H](O)[C@H]12`, the Potency result in experiment [1] and in experiment [2] was “inactive” throughout.
In the case of `Cc1nc2c([nH]1)CCN(C(=O)c1ccc(NC(=O)c3ccccc3-c3ccccc3)cc1)c1ccccc1-2`, the Potency result in experiment [1] and in experiment [2] was “inactive” in each case.
Regarding `Nc1[nH]nc2nnc(-c3c(-c4ccccc4)nn4ccccc34)cc12`, the Potency result in experiment [1] and in experiment [2] was “inactive” each time.
`CC1(C)C(N(O)C(=O)Nc2ccc(Cl)cc2)N(c2ccc(Cl)cc2)C(=O)N1CC(=O)NN=CC=Cc1ccc([N+](=O)[O-])o1` (centres undefined): the Potency entry in experiment [1] and in experiment [2] was “inactive” throughout.
Consider `Cn1c(=O)c(-c2c(Cl)cccc2Cl)cc2cnc(Nc3cccc(C(=O)O)c3)nc21`, for which the Potency entry in experiment [1] was “inactive and 4.61 µM (active)”. Moreover, the Potency entry in experiment [2] was “inactive”.
With `CCCC1OC2C[C@@H]3[C@H]4CCC5=CC(=O)C=C[C@]5(C)[C@H]4C(O)C[C@]3(C)[C@]2(C(=O)CO)O1` (some centres undefined), the Potency result in experiment [1] and in experiment [2] was “inactive” in each case.
As for `CCOC(=O)N1c2ccc(C(F)(F)F)cc2[C@@H](N(Cc2cc(C(F)(F)F)cc(C(F)(F)F)c2)C(=O)OC)C[C@H]1CC`, the Potency entry in experiment [1] and in experiment [2] was “inactive” in each case.
With `O=C(O)c1nc(=O)[nH]c(=O)[nH]1`, the Potency entry in experiment [1] and in experiment [2] was “inactive” each time.
With `COc1cc(Nc2nc3ccccc3nc2NS(=O)(=O)c2ccc(NC(=O)c3ccc(C)c(OC)c3)cc2)cc(OC)c1`, the Potency result in experiment [1] and in experiment [2] was “inactive” each time.
Take `COc1cc(CNC(=O)CCCCC=CC(C)C)ccc1O`: the Potency result in experiment [1] and in experiment [2] was “inactive” in each case.
On to `CC1(C)CC(=O)c2c(C(F)(F)F)nn(-c3ccc(C(N)=O)c(NC4CCC(O)CC4)c3)c2C1` (centres undefined), for which the Potency in experiment [1] is 0.418 µM (active); in experiment [2] it was 23.5 µM (active).
Consider `C[C@H](c1ccc(F)cc1CCCC(=O)O)N(c1cc(F)ccc1F)S(=O)(=O)c1ccc(Cl)cc1`, for which the Potency result in experiment [1] and in experiment [2] was “inactive” in each case.
Regarding `N=C1SC(=Cc2ccc(-c3ccc4c(c3)C(=O)NC4=O)o2)C(=O)N1c1ccc(Br)cc1`, the Potency result in experiment [1] and in experiment [2] was “inactive” each time.
On to `CCCCC[C@H](O)C=C[C@H]1[C@H](O)CC(=O)[C@H]1CCCCCCC(=O)O`, for which the Potency result in experiment [1] and in experiment [2] was “inactive” throughout.
In the case of `Cc1ccc(NC(=O)c2cccc(N(C)C)c2)cc1NC(=O)c1ccc(O)cc1`, the Potency result in experiment [1] and in experiment [2] was “inactive” in each case.
Turning to `COc1cc2ncnc(Nc3cc(Br)c(O)c(Br)c3)c2cc1OC`, the Potency result in experiment [1] and in experiment [2] was “inactive” throughout.
For the molecule `Cc1ccc(S(=O)(=O)OCC(=O)Nc2ccc(C(=O)O)c(O)c2)cc1`, the Potency entry in experiment [1] and in experiment [2] was “inactive” in each case.
Consider `CN1C(=O)C[C@H](C(=O)N[C@@H](Cc2cnc[nH]2)C(=O)N2CCC[C@@H]2C(N)=O)NC1=O`, for which the Potency result in experiment [1] and in experiment [2] was “inactive” each time.
Turning to `CC1(C)[C@H]2CC[C@]3(C)[C@@H](C(=O)C=C4[C@@H]5C[C@@](C)(C(=O)O)CC[C@]5(C)CC[C@]43C)[C@@]2(C)CC[C@@H]1O`, the Potency result in experiment [1] and in experiment [2] was “inactive” in each case.
On to `CCNC(=O)[C@H]1O[C@@H](n2cnc3c(N)nc(NCCc4ccc(CCC(=O)O)cc4)nc32)[C@H](O)[C@H]1O`, for which the Potency entry in experiment [1] and in experiment [2] was “inactive” each time.
On to `CC(=O)N1CCN(c2ccc(OCc3nn(C)c(C)c3-c3cccc4c(CCCOc5cc(C)c(Cl)c(C)c5)c(C(=O)O)n(Cc5cccnc5)c34)cc2)CC1`, for which the Potency entry in experiment [1] and in experiment [2] was “inactive” throughout.
For the molecule `CC(C)CN(C[C@H](O)[C@H](Cc1ccccc1)NC(=O)O[C@H]1CCOC1)S(=O)(=O)c1ccc(N)cc1`, the Potency entry in experiment [1] and in experiment [2] was “inactive” each time.
In the case of `O=S(=O)(O)c1ccc2cc(N=Nc3cc(S(=O)(=O)O)c4cccnc4c3O)ccc2c1`, the Potency result in experiment [1] and in experiment [2] was “inactive” throughout.
With `NS(=O)(=O)c1cc(Cl)c(Cl)c(S(N)(=O)=O)c1`, the Potency entry in experiment [1] and in experiment [2] was “inactive” in each case.
Take `Cc1nc(C(=O)NCC(=O)O)c(O)c2ccc(Oc3ccccc3)cc12`: the Potency result in experiment [1] and in experiment [2] was “inactive” in each case.
Take `Oc1ccc(C=Cc2cc(O)cc(O)c2)cc1`: the Potency result in experiment [1] and in experiment [2] was “inactive” throughout.
Take `O=C1CCCC(=O)C1C(=O)c1ccc(C(F)(F)F)cc1[N+](=O)[O-]`: the Potency entry in experiment [1] and in experiment [2] was “inactive” each time.
Take `COc1ccc(-c2cc(=O)c3c(O)cc(O[C@@H]4O[C@H](CO[C@@H]5O[C@@H](C)[C@H](O)[C@@H](O)[C@@H]5O)[C@@H](O)[C@H](O)[C@@H]4O)cc3o2)cc1O`: the Potency result in experiment [1] and in experiment [2] was “inactive” each time.
Turning to `Cc1cc(NC(=O)Nc2ccc(N(C)C)cc2)c2cc(F)cc(F)c2n1`, the Potency entry in experiment [1] and in experiment [2] was “inactive” in each case.
Turning to `OC[C@H]1O[C@@H](Oc2ccc(O)cc2)[C@H](O)[C@@H](O)[C@H]1O`, the Potency result in experiment [1] and in experiment [2] was “inactive” throughout.

For the origin of these results see PubChem BioAssay (NCATS).
